# Values joined by “and” are separate entries in the source; they are usually repeats but may differ in a detail not shown here. Identical values can stand only once. Inconclusive results are not listed. Active and inactive are the calls of the source. Unless noted, calls follow the shape of the dose curve; as a rule, active = well fitted curve in the direction sought with a large enough effect; inconclusive = small, poorly fitted or top-dose-only effect, or another doubt; inactive = no such curve, though single readings can be large; an effect the other way counts as inactive or inconclusive.
# What was measured:
# [1] = molecular target: Thyroid hormone receptor beta (Homo sapiens) (UniProt P10828); test: qHTS assay for small molecule agonists of thyroid hormone receptor beta signaling (AID 588545; calls by dose curve)
# Thyroid hormone receptor beta (Homo sapiens), sequence (P10828 whole entry, looked up): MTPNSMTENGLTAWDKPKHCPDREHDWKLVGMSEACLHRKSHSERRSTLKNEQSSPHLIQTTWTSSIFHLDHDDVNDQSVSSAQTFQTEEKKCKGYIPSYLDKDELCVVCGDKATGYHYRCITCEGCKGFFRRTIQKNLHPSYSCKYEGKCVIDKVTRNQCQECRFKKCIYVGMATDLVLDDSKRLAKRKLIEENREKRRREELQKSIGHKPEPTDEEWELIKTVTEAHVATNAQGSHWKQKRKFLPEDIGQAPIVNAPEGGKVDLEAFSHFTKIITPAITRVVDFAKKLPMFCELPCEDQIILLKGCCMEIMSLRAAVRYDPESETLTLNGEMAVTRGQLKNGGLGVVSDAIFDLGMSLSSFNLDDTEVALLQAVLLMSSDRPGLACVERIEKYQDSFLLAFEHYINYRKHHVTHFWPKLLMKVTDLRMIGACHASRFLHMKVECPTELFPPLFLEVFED
# Outline: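 Cells (2500/well) were seeded, incubated 4 hrs at 37 C, dosed with a compound series, incubated 18 hrs, loaded with CCF4 dye for 2 hrs at RT, then read for fluorescence. Data were scaled between DMSO (0%) and 10 nM T3 (100%).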
# [2] = qHTS assay for small molecule antagonists of retinoid X receptor alpha signaling (AID 588546; active = well fitted inhibition curve with a large enough effect in the signal ratio, with a control signal flat, not every such curve was filed as active; the % refers to the signal ratio;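 also: cells stimulated with 9-cis-retinoic acid as agonist; % is scaled to controls: 0 for no effect and ±100 for the full control effect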); conditions: HEK293T RXRa-UAS-bla, beta-lactamase ratio, antagonist mode; measured here: W530 green channel, cytotoxicity proxy
# Outline: (§1)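 Beta-lactamase reporter inhibition, read as CCF4 fluorescence ratio (ex 405, em 460/530 nm) after 2 h at RT. HEK293T UAS-bla cells, 2500/well, were stimulated with 9-cis-RA at 500 or 100 nM final alongside test compound for 18 h at 37 C.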
# [3] = molecular target: Retinoic acid receptor RXR-alpha (Homo sapiens) (UniProt P19793); test: as above; conditions: HEK293T RXRa-UAS-bla, beta-lactamase ratio, antagonist mode
# Retinoic acid receptor RXR-alpha (Homo sapiens), sequence (P19793 whole entry, looked up): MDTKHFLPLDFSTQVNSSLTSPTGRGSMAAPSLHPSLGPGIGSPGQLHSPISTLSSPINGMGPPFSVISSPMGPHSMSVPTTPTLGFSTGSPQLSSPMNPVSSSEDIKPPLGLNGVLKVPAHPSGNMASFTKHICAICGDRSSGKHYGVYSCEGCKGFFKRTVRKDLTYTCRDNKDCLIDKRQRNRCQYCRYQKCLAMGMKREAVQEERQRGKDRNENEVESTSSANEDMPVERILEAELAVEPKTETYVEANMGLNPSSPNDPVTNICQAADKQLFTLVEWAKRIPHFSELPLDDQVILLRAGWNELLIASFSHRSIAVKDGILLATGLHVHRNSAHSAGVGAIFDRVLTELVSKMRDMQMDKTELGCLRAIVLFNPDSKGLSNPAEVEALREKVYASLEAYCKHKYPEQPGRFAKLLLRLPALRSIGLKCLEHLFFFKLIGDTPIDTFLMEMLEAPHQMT
# Outline: as §1
# [4] = molecular target: Thyroid hormone receptor beta (Homo sapiens) (UniProt P10828); test: qHTS assay for small molecule antagonists of thyroid hormone receptor beta signaling (AID 588547; active = well fitted inhibition curve with a large enough effect in the signal ratio, with a control signal flat, not every such curve was filed as active; the % refers to the signal ratio;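 also: cells stimulated with 0.4 nM T3 agonist during compound exposure; % is scaled to controls: 0 for no effect and ±100 for the full control effect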); conditions: TR-UAS-bla HEK293, beta-lactamase ratio, antagonist mode, 18 h
# Outline: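 TR-UAS-bla GripTite HEK293 cells in 2% charcoal/dextran FBS medium were preincubated 4 h at 37 C, given compound (0.59 nM to 92 uM) plus 0.4 nM T3 (final) for 18 h, then CCF4 for 2 h at RT; Hill fit gave IC50.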
# [5] = qHTS assay for small molecule activators of the p53 signaling pathway (AID 651743; active = well fitted activation curve with a large enough effect in the signal ratio, not every such curve was filed as active; the % refers to the signal ratio; also: % of control where 0% means no effect); conditions: HCT-116 p53RE-bla, beta-lactamase FRET ratio, 16 h; activation: stronger effect = higher value
# Outline: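 Here HCT-116 cells with an integrated p53-responsive beta-lactamase gene were incubated with compounds (16 hours, 37 C) after a 5-hour plating period; beta-lactamase activity was detected as fluorescence intensity via B/G FRET substrate.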
# [6] = qHTS assay for small molecule activators of the nuclear factor-kappa B (NF-kB) signaling pathway (AID 651749; active = well fitted activation curve with a large enough effect in the signal ratio; the % refers to the signal ratio; also: % of control where 0% means no effect); conditions: NF-kB-bla ME-180 cells, beta-lactamase FRET ratio, 16 h; activation: stronger effect = higher value
# Outline: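 Beta-lactamase reporter expression, controlled by NF-kB response elements in ME-180 cells, was quantified fluorometrically via FRET disruption; cells at 2,000/well had been incubated with 23 nL test compound for 16 hr.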
# [7] = qHTS assay for small molecule disruptors of the mitochondrial membrane potential - 1 hr assay (AID 651754; calls by dose curve; also: potency is read from the fitted curve at half-maximal effect; nearly all actives have a fitted effect of over 35% in size)
# Outline: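 Read-out: dye fluorescence at 490 nm ex/535 nm em (monomers) and 540 nm ex/590 nm em (aggregates) in HepG2 cells. Compound exposure 1 hr at 37C, followed by 30 min dye loading.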
# [8] = qHTS assay for small molecule disruptors of the mitochondrial membrane potential - 5 hr assay (AID 651755; calls by dose curve; also: potency is read from the fitted curve at half-maximal effect; nearly all actives have a fitted effect of over 40% in size)
# Outline: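 Seed HepG2 overnight, add compound, incubate 5 hr at 37C and 5% CO2, stain 30 min with Mito-MPS, then measure monomer (490/535 nm) and aggregate (540/590 nm) fluorescence.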
# [9] = molecular target: Tumor necrosis factor (Homo sapiens) (UniProt P01375); test: qHTS assay to identify small molecules that stimulate Tumor Necrosis Factor-alpha (TNF-alpha) secretion (AID 651757; active = well fitted curve in the direction sought with a large enough effect in the signal ratio; the % refers to the signal ratio; also: 0% is about no effect)
# Tumor necrosis factor (Homo sapiens), sequence (P01375 whole entry, looked up): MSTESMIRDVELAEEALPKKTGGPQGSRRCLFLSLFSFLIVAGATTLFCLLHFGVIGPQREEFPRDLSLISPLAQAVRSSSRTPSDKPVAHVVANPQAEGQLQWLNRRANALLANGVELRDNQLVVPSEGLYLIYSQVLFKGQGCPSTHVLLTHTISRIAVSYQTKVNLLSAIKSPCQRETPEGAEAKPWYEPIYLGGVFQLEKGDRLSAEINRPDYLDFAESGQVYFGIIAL
# Outline: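 THP-1 cells, 3000/well; compound 17 hrs, 37 C; add cryptate/XL665 anti-TNF-alpha antibody pair; 3 hr RT; TR-FRET (HTRF) read of secreted TNF-alpha. Quantitative HTS format.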
# [10] = qHTS assay for environmental chemicals that activate the Aryl hydrocarbon Receptor (AhR) signaling pathway (AID 651777); conditions: 1A2-DRE human hepatoma cells, luciferase, 24 h; activation: stronger effect = higher value; also: % of control where 0% means no effect; nearly all actives have a fitted effect of over 15% in size
# Outline: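 Measured luciferase activity, read 30 min after One-Glo addition at room temperature, from human hepatoma cells bearing a dioxin response element–CYP1A2 promoter reporter and exposed to compound for 24 hr at 37 C.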
# [11] = molecular target: Peroxisome proliferator-activated receptor alpha (Homo sapiens) (UniProt Q07869); test: qHTS assay for small molecule agonists of the peroxisome proliferator-activated receptor alpha (PPARalpha) signaling pathway (AID 651778); conditions: PathHunter PPARalpha complementation, chemiluminescence, 6 h; stronger effect = higher value; also: % of control where 0% means no effect
# Peroxisome proliferator-activated receptor alpha (Homo sapiens), sequence (Q07869 whole entry, looked up): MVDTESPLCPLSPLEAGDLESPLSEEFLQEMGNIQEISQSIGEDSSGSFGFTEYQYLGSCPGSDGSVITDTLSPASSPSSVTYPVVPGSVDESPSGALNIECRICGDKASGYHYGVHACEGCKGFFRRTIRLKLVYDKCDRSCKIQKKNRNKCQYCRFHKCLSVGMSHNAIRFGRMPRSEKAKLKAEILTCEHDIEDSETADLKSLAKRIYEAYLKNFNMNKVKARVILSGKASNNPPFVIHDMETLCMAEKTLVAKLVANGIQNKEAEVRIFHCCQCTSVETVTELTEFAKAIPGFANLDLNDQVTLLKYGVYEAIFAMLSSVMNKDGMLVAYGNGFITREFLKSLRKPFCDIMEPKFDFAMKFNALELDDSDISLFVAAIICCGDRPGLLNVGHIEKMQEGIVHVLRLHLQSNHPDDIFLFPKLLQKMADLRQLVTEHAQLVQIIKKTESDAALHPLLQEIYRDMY
# Outline: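 Cells plated at 2,000/well and held overnight at 37 C, 5% CO2, then compound added by pin tool for 6 hr; after PathHunter detection reagent and 60 min at room temperature, chemiluminescence from enzyme complementation was read.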
# [12] = molecular target: Nuclear receptor ROR-gamma (Homo sapiens) (UniProt P51449); test: qHTS assay for small molecule antagonists of the retinoid-related orphan receptor gamma (ROR-gamma) signaling pathway (AID 651802); also: potency is read from the fitted curve at half-maximal effect; nearly all actives have a fitted effect of over 60% in size
# Nuclear receptor ROR-gamma (Homo sapiens), sequence (P51449 whole entry, looked up): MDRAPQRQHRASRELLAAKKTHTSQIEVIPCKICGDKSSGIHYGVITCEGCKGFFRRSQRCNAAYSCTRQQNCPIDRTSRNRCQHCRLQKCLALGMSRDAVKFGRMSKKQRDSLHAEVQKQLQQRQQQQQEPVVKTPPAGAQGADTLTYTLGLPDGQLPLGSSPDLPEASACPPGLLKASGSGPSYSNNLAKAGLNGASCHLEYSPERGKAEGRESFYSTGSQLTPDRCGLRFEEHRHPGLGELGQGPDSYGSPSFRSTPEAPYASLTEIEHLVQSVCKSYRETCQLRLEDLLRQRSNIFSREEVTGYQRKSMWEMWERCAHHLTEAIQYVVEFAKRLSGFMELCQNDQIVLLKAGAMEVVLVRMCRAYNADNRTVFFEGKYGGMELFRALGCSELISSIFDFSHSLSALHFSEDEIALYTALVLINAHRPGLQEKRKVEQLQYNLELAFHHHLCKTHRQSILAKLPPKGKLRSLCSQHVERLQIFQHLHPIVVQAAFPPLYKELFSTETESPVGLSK
# Outline: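 Luciferase read-out: ONE-Glo luminescence after 30 min at room temperature, following 16hr doxycycline induction at 37C, 5% CO2 of CHO cells with TET-inducible ROR and RORE-LUC reporter; decreased luminescence = reduced reporter activity.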
# [13] = qHTS assay for small molecule agonists of the antioxidant response element (ARE) signaling pathway measured by Nrf2-dependant transcriptional activity (AID 720636; active = well fitted curve in the direction sought with a large enough effect in the repeat runs; an effect the other way counts as inactive or inconclusive;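 also: HepG2 cells with an ARE-driven luciferase reporter; % of control where 0% means no effect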)
# Outline: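 In HepG2 cells engineered with an Nrf2-responsive luciferase gene, ARE induction was quantified as luminescence after 16 hr compound treatment at 37 C.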
# [14] = qHTS assay for small molecule agonists of the antioxidant response element (ARE) signaling pathway measured by Nrf2-dependant transcriptional activity - cell viability counter screen (AID 720653; active = well fitted curve in the direction sought with a large enough effect in the repeat runs; an effect the other way counts as inactive or inconclusive; also: % is scaled to controls: 0 for no effect and ±100 for the full control effect); conditions: ARE-bla HepG2 viability, CellTiter-Glo ATP luminescence, 16 h; stronger effect = lower value
# Outline: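 ARE-bla HepG2 cells (2,000/well) rested 5 hrs at 37C/5% CO2, then exposed to compounds in DMSO for 16 hrs. Viability was read in the same wells as intracellular ATP by luminescence, 30 min at room temperature after reagent addition.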
# [15] = qHTS assay for cell viability of the p53RE-bla HCT-116 cell line (AID 743292); also: % is scaled to controls: 0 for no effect and ±100 for the full control effect; nearly all actives have a fitted effect of over 55% in size
# Outline: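 Intracellular ATP of p53RE-bla HCT-116 cells measured by luciferase luminescence following 16 h compound incubation at 37 C; DMSO-only wells served as vehicle controls.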
# [16] = molecular target: Catechol O-methyltransferase (Homo sapiens) (UniProt P21964); test: Confirmatory Screen for Target Class Profiling of Small Molecule Inhibitors of Methyltransferases (AID 1745852; calls by dose curve; also: potency is read from the fitted curve at half-maximal effect); conditions: MTase-Glo luminescence, SAH detection, recombinant enzyme; measured here: COMT max response; stronger effect = lower value
# Catechol O-methyltransferase (Homo sapiens), sequence (P21964 whole entry, looked up): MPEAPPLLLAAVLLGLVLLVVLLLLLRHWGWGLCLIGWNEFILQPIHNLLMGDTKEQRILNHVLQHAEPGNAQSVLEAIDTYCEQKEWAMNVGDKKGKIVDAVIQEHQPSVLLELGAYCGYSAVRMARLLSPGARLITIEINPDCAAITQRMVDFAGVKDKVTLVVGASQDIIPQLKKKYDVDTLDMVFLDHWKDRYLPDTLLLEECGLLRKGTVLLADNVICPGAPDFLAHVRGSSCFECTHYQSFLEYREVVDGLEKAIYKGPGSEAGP
# [17] = molecular target: Guanidinoacetate N-methyltransferase (Homo sapiens) (UniProt Q14353); test: as above; conditions: MTase-Glo luminescence, SAH detection, recombinant enzyme; activity change, negative = inhibition: at 85.7 µM (top of the series) unless noted
# [18] = molecular target: Nicotinamide N-methyltransferase (Homo sapiens) (UniProt P40261); test: as above; conditions: MTase-Glo luminescence, SAH detection, recombinant enzyme; measured here: NNMT max response; stronger effect = lower value
# Nicotinamide N-methyltransferase (Homo sapiens), sequence (P40261 whole entry, looked up): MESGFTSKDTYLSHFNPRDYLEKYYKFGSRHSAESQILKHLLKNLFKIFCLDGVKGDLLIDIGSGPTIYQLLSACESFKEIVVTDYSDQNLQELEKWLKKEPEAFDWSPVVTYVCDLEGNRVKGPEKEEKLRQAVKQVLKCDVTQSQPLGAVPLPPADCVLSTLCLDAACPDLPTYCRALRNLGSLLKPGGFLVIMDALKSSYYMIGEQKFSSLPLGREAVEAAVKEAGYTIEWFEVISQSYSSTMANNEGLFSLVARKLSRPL
# [19] = molecular target: Phenylethanolamine N-methyltransferase (Homo sapiens) (UniProt P11086); test: as above; conditions: MTase-Glo luminescence, SAH detection, recombinant enzyme; measured here: PNMT max response; stronger effect = lower value
# Phenylethanolamine N-methyltransferase (Homo sapiens), sequence (P11086 whole entry, looked up): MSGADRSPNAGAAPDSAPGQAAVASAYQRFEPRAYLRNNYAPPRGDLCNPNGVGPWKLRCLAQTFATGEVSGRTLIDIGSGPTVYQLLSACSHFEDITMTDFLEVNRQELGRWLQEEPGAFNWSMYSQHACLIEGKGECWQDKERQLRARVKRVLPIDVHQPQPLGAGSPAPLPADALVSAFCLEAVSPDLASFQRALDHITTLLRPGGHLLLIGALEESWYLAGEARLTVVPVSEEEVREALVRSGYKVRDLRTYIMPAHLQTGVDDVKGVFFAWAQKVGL
# [20] = molecular target: Glutathione peroxidase 1 (Homo sapiens) (UniProt P07203); test: Primary qHTS Assay for Inhibitors of Recombinant Selenoprotein Glutathione Peroxidase 1 (GPX1) (AID 1845191); also: % is scaled to controls: 0 for no effect and ±100 for the full control effect; nearly all actives have a fitted effect of over 65% in size
# Glutathione peroxidase 1 (Homo sapiens), sequence (P07203 whole entry, looked up): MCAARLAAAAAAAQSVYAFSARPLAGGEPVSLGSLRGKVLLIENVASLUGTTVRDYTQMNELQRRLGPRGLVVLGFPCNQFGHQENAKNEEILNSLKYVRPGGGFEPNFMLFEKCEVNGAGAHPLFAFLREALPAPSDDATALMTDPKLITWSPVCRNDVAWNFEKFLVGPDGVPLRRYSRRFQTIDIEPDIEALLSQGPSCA
# Outline: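 GPX1 10 nM, GR 100 nM, GSH 1 mM, NADPH 0.5 mM, CHP 0.5 mM (final). 30-min cpd preincubation, RT. Ex340/Em450 read t=0, t=15 min.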
# [21] = molecular target: Nuclear receptor subfamily 1 group I member 2 (Rattus norvegicus) (UniProt Q9R1A7); test: qHTS assay for small molecule activators of the rat pregnane X receptor (rPXR) signaling pathway (AID 651751; call rule not given here; also: 0% is about no effect); conditions: rPXR reporter cells, luciferase (One-Glo), 24 h
# Nuclear receptor subfamily 1 group I member 2 (Rattus norvegicus), sequence (Q9R1A7 whole entry, looked up): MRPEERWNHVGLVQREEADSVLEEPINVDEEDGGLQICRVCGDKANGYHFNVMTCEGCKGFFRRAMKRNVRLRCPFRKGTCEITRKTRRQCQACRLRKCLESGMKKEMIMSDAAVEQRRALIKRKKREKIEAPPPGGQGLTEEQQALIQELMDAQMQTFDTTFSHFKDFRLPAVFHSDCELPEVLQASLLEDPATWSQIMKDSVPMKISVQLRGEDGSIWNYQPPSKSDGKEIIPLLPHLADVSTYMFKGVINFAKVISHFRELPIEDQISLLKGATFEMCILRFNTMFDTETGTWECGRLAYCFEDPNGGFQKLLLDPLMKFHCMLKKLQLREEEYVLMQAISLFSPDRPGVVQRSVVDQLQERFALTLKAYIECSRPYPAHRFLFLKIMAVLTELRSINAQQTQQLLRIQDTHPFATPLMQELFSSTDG
structure (smiles),measurement,setting,value
C[C@H]1CCCC(=O)CCC/C=C/c2cc(O)cc(O)c2C(=O)O1,outcome,[1],inactive
same,max response,[2],17.7%
same,max response,[3],-20.8% (inactive)
same,activity change % (negative = inhibition),[4],-19.1% (inactive) and -18.2% (inactive)
same,activation,[5],20.6% (inactive)
same,activation,[6],-2.55% (inactive) and -2.52% (inactive) and -4.61% (inactive)
same,Potency,[7],37.6 µM (active)
same,Potency,[8],33.5 µM (active) and 37.6 µM (active)
same,outcome,[9],inactive
same,activation,[10],-5.88% (inactive) and -4.48% (inactive) and -7.69% (inactive)
same,max response,[11],-0.403% (inactive) and -3.88% (inactive) and -0.278% (inactive)
same,Potency,[12],42.2 µM (active)
same,outcome,[13],inactive
same,max response,[14],-27% (inactive) and -18.5% (inactive)
same,Potency,[15],inactive
same,activity,[16],-93%
same,Potency,[17],17.1 µM (active)
same,activity,[18],-84.9%
same,activity,[19],-95%
same,Potency,[20],inactive
same,max response,[21],-12.4% (inactive) and -5.06% (inactive) and -7.58% (inactive)

# From PubChem BioAssay (NCATS)
